Data: PubChem BioAssay
The source made the active and inactive calls. Unless noted, the rule behind the calls is not given here.

Key:
[1] = resazurin metabolic signal in HepG2 cells – cell-based, resazurin fluorescence, 24 h, PK04 Diversity Set, profiling panel (AID 1172); details: HepG2 viability, higher = more signal
[2] = budding yeast growth changes without added modifier – OD600, strain BY4716, 24 h, basal condition, primary screen (AID 1173); details: S. cerevisiae BY4716 growth, OD600, 24 h; higher = more signal, called active from +8 up or from −8 down
[3] = viability profiling in MM1S myeloma cells – cell-based, resazurin fluorescence, basal, 24 h, PK04 Diversity Set, profiling panel (AID 1174); details: higher = more signal, called active from +8 up or from −8 down;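 note: MM1S multiple myeloma cell line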
[4] = molecular target: Dihydroorotate dehydrogenase (quinone), mitochondrial (Plasmodium falciparum (isolate 3D7)) (UniProt Q08210); assay: inhibition of P. falciparum DHODH – biochemical, C-terminal His tag, absorbance 600 nm, primary screen (AID 1175); details: PfDHODH enzyme, DCIP absorbance 600 nm; higher = more signal, called active from +8 up or from −8 down;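 note: recombinant parasite enzyme with a five histidine tag at its C terminus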
Chain of Dihydroorotate dehydrogenase (quinone), mitochondrial (Plasmodium falciparum (isolate 3D7)) (Q08210 whole entry, looked up): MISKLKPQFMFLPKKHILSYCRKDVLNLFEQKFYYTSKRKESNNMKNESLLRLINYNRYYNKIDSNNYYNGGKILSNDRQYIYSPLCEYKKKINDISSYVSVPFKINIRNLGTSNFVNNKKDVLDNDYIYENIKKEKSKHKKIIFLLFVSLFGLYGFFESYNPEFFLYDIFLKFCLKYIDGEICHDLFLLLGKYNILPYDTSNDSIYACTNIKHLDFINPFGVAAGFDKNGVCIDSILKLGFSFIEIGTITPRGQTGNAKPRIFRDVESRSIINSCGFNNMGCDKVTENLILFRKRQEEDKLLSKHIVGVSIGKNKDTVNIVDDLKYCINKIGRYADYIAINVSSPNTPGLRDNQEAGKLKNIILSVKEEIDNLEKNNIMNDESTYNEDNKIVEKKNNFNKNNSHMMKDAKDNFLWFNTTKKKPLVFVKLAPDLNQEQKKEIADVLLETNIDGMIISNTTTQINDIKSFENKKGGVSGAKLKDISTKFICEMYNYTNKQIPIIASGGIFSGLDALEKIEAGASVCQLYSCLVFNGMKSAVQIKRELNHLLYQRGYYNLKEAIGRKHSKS

[5] = inhibition of PAO1 biofilm formation – strain PAO1, LB-PBS medium, absorbance 600 nm, primary screen (AID 1176); details: P. aeruginosa PAO1 growth/biofilm, A600, 12 h; higher = more signal
[6] = growth modulation of vineyard yeast isolate – strain RM11-1a, OD600, basal, 24 h, primary screen (AID 1177);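 note: cultures grown under basal conditions with no added stressor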; details: S. cerevisiae RM11-1a growth, OD600, 24 h; higher = more signal, called active from +8 up or from −8 down
[7] = growth of efflux-deficient E. coli DRC39 – strain DRC39, OD650, 24 h, E. coli filamentation inducers, primary screen (AID 1178);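 note: growth measured as culture turbidity by optical density at 650 nm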; details: E. coli DRC39 acrAB, higher = more signal, called active from +8 up or from −8 down
[8] = growth of efflux-deficient E. coli DRC39 – strain DRC39, OD650, 48 h, E. coli filamentation inducers, primary screen (AID 1179);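 note: screen aims at cell division blockers that make cells filament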; details: E. coli DRC39 delta-acrAB growth, higher = more signal, called active from +8 up or from −8 down
[9] = viability profiling in RPMI8226 myeloma cells – cell-based, resazurin fluorescence, basal, 24 h, PK04 Diversity Set, profiling panel (AID 1180); details: higher = more signal;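 note: RPMI8826 multiple myeloma cell line at 5000 cells per well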
[10] = molecular target: E3 ubiquitin-protein ligase XIAP (Homo sapiens) (UniProt P98170); assay: small molecules binding XIAP protein – biophysical, small-molecule microarray, fluorescence 635 nm, primary screen (AID 1181); details: higher = more signal;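 note: score merges 667 nm emission and signal to noise over triplicate slides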
Chain of E3 ubiquitin-protein ligase XIAP (Homo sapiens) (P98170 whole entry, looked up, the tested form may be a part): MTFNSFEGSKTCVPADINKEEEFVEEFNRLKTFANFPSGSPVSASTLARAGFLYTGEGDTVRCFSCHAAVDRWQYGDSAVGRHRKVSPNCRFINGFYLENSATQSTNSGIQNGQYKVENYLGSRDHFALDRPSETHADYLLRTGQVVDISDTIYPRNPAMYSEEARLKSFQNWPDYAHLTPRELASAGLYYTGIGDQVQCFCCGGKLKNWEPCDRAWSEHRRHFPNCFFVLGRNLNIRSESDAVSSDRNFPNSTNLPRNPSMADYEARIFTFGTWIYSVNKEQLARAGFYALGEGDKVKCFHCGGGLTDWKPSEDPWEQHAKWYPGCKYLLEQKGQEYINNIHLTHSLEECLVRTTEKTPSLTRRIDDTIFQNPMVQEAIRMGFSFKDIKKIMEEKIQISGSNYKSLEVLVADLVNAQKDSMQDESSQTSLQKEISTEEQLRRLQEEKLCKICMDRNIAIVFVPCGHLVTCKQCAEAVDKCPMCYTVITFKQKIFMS

[11] = system: XIP peptide (Xip251-270) binding; assay: XIP fragment 251-270 binding compounds – biochemical, small-molecule microarray, fluorescence 635/667 nm, 0.1 µg/mL protein, primary screen (AID 1182); details: fluorescent protein binding, 635 nm, higher = more signal, called active from +8 up or from −8 down
[12] = system: XIP peptide (Xip251-270); assay: compounds binding XIP fragment 251-270 – biochemical, small-molecule microarray, fluorescence 635/667 nm, 0.5 µg/mL protein, primary screen (AID 1183); details: fluorescence 635 nm, higher = more signal
[13] = blood-stage malaria parasite viability loss – strain 3D7, DAPI fluorescence, 100 nL, primary screen (AID 1184);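 note: parasites grown inside human red blood cells in medium with human serum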; details: P. falciparum 3D7 growth, 3 d, higher = more signal
[14] = molecular target: Homeobox protein Hox-A13 (Mus musculus) (UniProt Q62424); assay: disruptors of Hoxa13 oligonucleotide interaction – biochemical, fluorescence polarization, labeled oligonucleotide, primary screen (AID 1185); details: Hoxa13:DNA binding, 15 min, higher = more signal, called active from +8 up or from −8 down
Chain of Homeobox protein Hox-A13 (Mus musculus) (Q62424 whole entry, looked up): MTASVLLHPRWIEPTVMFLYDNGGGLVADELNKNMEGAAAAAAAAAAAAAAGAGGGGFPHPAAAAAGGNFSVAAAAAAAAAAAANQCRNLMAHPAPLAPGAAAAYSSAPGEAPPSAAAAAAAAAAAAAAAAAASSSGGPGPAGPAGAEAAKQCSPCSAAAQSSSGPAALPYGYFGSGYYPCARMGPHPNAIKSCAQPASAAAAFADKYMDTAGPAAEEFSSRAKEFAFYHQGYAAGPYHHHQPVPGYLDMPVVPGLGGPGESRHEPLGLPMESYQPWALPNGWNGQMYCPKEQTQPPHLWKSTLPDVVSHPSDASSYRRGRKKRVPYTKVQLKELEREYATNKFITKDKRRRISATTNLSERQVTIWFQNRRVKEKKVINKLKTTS

[15] = blockers of DNA damage checkpoint Chk1 activation – imaging, HeLa, hydroxyurea, phospho-Chk1 antibody, percent positive cells, primary screen (AID 1186); details: hydroxyurea-induced phospho-Chk1 immunofluorescence imaging, higher = more signal
[16] = blockers of DNA damage checkpoint Chk1 activation – imaging, HeLa, hydroxyurea, phospho-Chk1 nuclear intensity, primary screen (AID 1187); details: hydroxyurea-induced phospho-Chk1 immunofluorescence imaging, higher = more signal

Structure (SMILES)	z-score [1]	z-score [2]	z-score [3]	composite z-score [4]	z-score [5]	z-score [6]	z-score [7]	z-score [8]	z-score [9]	composite z-score [10]	composite z-score [11]	composite z-score [12]	z-score [13]	z-score [14]	z-score [15]	z-score [16]
COCCCNC(=O)[C@@H]1c2ccccc2C(=O)N(Cc2cc(C(F)(F)F)cc(C(F)(F)F)c2)[C@H]1c1ccc(CO)cc1	-0.249	-0.65 (inactive)	-0.0193 (inactive)	0.721 (inactive)	0.196 (inactive)	-0.432 (inactive)	0.153 (inactive)	0.304 (inactive)	0.431	0.0871	-0.313 (inactive)	-0.903	-1.14	-3.22 (inactive)	-0.334 (inactive)	-0.768 (inactive)
CCCCN1CC=CC23O[C@@H]4C=CCOC(=O)[C@@H]4[C@H]2C(=O)N(C(CO)C(C)C)[C@@H]3C1=O (stereo not given in full)	-0.469	0.303 (inactive)	-0.908 (inactive)	-0.221 (inactive)	0.0405 (inactive)	0.707 (inactive)	-0.781 (inactive)	-0.825 (inactive)	-0.844	-0.22	-0.332 (inactive)	-0.186	-0.156	-5.09 (inactive)	0.216 (inactive)	0.118 (inactive)
CO[C@H]1O[C@H](CO)[C@@H](OC(=O)Nc2ccccc2)[C@@H]2OC(=O)[C@H](Cc3ccccc3)C/C=C/C[C@@H](Cc3ccccc3)C(=O)O[C@@H]12	-1.41	0.411 (inactive)	-3.52 (inactive)	-1.69 (inactive)	0.385 (inactive)	0.887 (inactive)	1.04 (inactive)	1.99 (inactive)	-2.26	0.288	1.5 (inactive)	0.539	-1.42	-2.64 (inactive)	-0.62 (inactive)	-0.628 (inactive)
CC(C)C[C@@H]1NC(=O)[C@H]2C[C@@H](C(=O)NCCCCCCNC(=O)CS)[C@@H](c3ccc(O)cc3)N2C1=O	0.102	0.153 (inactive)	0.0815 (inactive)	0.31 (inactive)	0.932 (inactive)	0.088 (inactive)	0.236 (inactive)	-0.0073 (inactive)	-0.596	0.101	3.87 (inactive)	0.409	0.214	-3.29 (inactive)	1.15 (inactive)	0.716 (inactive)
C=CCOC(=O)[C@@H]1[C@H]2C(=O)O[C@H](c3ccccc3)[C@H](c3ccccc3)N2[C@H](c2ccc(OCCOC(=O)[C@H]3C[C@H]4C(=O)NCC(=O)N4[C@H]3c3ccc(O)cc3)cc2)[C@@]12C(=O)Nc1ccc(I)cc12	-0.675	2.01 (inactive)	-0.349 (inactive)	-1.14 (inactive)	3.08 (inactive)	1.28 (inactive)	-0.0185 (inactive)	-0.282 (inactive)	-0.331	-0.0669	1.34 (inactive)	0.868	-1.69	1.52 (inactive)	-0.804 (inactive)	-0.762 (inactive)
